Results published in ChEMBL document CHEMBL3988442, “University of Dundee, Small-Polar-MMV Screening Library” (2021).
For some assays here: Measured potencies and affinities stand elsewhere.

Legend:
Set-up in all cases: scale not given: direction of the effect not stated beside the values
[1] = biological target: Protein translocase subunit SecA (Escherichia coli (strain K12)) (UniProt P10408); test: Assay to Identify E. coli SecA ATPase Inhibitors; type: functional; conditions: 30 µM
[2] = biological target: T1, Ubiquitin-activating enzyme e1, putative (Leishmania donovani (strain BPK282A1)) (UniProt E9BSI1); test: Leishmania donovani Ubiquitin Activating Enzyme (LdE1); type: functional; conditions: 30 µM
T1 sequence (whole entry): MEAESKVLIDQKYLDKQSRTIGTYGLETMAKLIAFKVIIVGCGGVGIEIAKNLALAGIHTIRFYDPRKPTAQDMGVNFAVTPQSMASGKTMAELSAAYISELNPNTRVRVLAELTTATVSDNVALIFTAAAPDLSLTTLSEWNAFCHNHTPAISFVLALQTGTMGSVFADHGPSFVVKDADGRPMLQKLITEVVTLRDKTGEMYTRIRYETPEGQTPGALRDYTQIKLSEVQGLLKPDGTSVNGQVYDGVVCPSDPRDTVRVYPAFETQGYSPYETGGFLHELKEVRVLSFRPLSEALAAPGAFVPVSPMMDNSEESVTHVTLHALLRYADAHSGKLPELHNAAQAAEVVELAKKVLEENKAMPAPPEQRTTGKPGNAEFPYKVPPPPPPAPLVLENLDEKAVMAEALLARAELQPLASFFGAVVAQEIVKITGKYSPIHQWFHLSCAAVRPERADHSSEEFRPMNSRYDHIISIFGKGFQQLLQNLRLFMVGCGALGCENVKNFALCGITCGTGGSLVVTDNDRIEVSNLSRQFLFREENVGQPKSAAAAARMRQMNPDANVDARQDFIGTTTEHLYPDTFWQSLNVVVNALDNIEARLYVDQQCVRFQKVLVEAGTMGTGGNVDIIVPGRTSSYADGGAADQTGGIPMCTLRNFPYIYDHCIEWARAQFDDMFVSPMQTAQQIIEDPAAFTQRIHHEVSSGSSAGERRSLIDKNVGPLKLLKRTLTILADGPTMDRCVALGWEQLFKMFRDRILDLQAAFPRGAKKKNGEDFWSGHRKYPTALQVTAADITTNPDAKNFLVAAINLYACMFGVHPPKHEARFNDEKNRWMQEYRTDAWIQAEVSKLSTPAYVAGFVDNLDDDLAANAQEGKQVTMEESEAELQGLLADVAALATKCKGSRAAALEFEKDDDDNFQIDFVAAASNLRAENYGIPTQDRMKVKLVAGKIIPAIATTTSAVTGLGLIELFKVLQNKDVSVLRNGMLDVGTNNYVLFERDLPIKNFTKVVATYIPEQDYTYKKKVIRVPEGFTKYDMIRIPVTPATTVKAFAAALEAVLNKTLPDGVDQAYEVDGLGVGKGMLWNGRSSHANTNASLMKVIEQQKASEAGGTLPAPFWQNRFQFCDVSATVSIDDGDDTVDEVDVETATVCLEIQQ

[3] = biological target: AMP-activated protein kinase, AMPK (Homo sapiens) (UniProt P54646+O43741+P54619+Q9UGJ0+Q9Y478+Q13131+Q9UGI9); test: AMP-dependent Kinase enzyme assay. An in vitro enzyme assay that detects ADP turnover that is directly proportional to AMPK activity. This uses naive AMPK that is activated during the assay with MK-8722; type: functional; conditions: 30 µM
[4] = biological target: Sialic acid-binding Ig-like lectin 9 (Homo sapiens) (UniProt Q9Y336); test: Hs-Siglec9 ALPHAscreen SOP 20170721; conditions: 10 µM
Trypanosoma cruzi = test: Trypanosoma cruzi phosphomannomutase and mannose-1-phosphate guanylyltransferase assay; type: functional; conditions: 10 µM
[5] = biological target: T2, Arginase-2, mitochondrial (Homo sapiens) (UniProt P78540); test: in vitro enzyme assay to detect the production of urea directly proportional to the activity of Arginase II; type: functional; conditions: 33.3 µM; note: in the data most compounds retested in dose-response had high values
T2 sequence (whole entry): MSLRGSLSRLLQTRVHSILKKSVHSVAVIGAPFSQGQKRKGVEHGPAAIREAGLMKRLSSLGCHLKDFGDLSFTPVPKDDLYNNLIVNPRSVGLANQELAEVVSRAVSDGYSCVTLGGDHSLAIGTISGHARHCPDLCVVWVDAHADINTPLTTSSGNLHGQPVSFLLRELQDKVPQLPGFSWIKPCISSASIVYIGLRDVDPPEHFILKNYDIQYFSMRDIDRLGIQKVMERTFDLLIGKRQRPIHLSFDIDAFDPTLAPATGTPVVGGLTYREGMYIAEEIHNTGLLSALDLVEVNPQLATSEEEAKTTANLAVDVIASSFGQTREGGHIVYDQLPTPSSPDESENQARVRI

[6] = biological target: T3, Proteasome subunit beta (Trypanosoma cruzi) (UniProt O96673); test: Trypanosoma cruzi proteasome chymotrypsin-like activity (TcProtChymo) assay.; note: in the data most compounds retested in dose-response had high values; type: functional; conditions: 9.37 µM
T3 sequence (whole entry): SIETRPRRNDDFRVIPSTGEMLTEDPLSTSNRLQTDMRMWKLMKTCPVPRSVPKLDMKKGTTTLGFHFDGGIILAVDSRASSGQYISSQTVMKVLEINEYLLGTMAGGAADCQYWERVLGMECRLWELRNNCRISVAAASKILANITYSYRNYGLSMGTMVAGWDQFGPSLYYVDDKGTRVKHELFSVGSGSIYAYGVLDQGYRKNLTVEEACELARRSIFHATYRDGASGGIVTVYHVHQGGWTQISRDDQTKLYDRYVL

Homo sapiens = species: Homo sapiens; test: To identify inhibition of the IFN signalling (Jak-Stat) pathway via expression of an eGFP reporter gene under the control of an IFN-stimulated response element (ISRE) containing MxA promoter.; type: functional; conditions: 30 µM
[7] = biological target: T4, Tyrosyl-tRNA synthetase, putative (Trypanosoma cruzi (strain CL Brener)) (UniProt Q4DSP6); test: Trypanosoma cruzi tyrosyl tRNA synthetase (TcYRS) _High Tyrosine SOP; type: functional; conditions: 30 µM; note: in the data most compounds retested in dose-response had high values
T4 sequence (whole entry): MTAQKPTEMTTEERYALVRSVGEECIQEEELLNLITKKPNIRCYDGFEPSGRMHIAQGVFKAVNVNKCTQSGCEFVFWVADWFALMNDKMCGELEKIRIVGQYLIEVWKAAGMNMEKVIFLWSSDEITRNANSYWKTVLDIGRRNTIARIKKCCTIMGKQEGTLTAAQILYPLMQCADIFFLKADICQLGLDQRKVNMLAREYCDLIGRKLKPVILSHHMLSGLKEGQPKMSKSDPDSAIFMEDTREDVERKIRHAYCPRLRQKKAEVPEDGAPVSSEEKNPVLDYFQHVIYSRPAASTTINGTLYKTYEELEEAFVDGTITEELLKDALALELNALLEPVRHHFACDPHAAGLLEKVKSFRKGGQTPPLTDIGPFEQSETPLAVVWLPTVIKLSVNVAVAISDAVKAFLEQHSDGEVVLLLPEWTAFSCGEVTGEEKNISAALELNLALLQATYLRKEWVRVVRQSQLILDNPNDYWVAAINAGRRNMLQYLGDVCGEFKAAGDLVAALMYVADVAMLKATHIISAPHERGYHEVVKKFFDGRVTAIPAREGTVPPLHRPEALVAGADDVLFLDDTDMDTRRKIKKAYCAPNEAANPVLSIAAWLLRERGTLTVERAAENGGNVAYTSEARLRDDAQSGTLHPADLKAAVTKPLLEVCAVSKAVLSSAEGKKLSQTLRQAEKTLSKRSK

[8] = biological target: T4, Tyrosyl-tRNA synthetase, putative (Trypanosoma cruzi (strain CL Brener)); test: Trypanosoma cruzi tyrosyl tRNA synthetase (TcYRS) SOP; type: functional; conditions: 30 µM
[9] = biological target: Chromo domain-containing protein 1 (Saccharomyces cerevisiae (strain ATCC 204508 / S288c) (Baker's yeast)) (UniProt P32657); test: ScCHD-1 Enzyme Inhibition Assay; type: functional; conditions: 30 µM; note: in the data most compounds retested in dose-response had high values
Chromo domain-containing protein 1 (Saccharomyces cerevisiae (strain ATCC 204508 / S288c) (Baker's yeast)), sequence (P32657 whole entry, the tested form may be a part): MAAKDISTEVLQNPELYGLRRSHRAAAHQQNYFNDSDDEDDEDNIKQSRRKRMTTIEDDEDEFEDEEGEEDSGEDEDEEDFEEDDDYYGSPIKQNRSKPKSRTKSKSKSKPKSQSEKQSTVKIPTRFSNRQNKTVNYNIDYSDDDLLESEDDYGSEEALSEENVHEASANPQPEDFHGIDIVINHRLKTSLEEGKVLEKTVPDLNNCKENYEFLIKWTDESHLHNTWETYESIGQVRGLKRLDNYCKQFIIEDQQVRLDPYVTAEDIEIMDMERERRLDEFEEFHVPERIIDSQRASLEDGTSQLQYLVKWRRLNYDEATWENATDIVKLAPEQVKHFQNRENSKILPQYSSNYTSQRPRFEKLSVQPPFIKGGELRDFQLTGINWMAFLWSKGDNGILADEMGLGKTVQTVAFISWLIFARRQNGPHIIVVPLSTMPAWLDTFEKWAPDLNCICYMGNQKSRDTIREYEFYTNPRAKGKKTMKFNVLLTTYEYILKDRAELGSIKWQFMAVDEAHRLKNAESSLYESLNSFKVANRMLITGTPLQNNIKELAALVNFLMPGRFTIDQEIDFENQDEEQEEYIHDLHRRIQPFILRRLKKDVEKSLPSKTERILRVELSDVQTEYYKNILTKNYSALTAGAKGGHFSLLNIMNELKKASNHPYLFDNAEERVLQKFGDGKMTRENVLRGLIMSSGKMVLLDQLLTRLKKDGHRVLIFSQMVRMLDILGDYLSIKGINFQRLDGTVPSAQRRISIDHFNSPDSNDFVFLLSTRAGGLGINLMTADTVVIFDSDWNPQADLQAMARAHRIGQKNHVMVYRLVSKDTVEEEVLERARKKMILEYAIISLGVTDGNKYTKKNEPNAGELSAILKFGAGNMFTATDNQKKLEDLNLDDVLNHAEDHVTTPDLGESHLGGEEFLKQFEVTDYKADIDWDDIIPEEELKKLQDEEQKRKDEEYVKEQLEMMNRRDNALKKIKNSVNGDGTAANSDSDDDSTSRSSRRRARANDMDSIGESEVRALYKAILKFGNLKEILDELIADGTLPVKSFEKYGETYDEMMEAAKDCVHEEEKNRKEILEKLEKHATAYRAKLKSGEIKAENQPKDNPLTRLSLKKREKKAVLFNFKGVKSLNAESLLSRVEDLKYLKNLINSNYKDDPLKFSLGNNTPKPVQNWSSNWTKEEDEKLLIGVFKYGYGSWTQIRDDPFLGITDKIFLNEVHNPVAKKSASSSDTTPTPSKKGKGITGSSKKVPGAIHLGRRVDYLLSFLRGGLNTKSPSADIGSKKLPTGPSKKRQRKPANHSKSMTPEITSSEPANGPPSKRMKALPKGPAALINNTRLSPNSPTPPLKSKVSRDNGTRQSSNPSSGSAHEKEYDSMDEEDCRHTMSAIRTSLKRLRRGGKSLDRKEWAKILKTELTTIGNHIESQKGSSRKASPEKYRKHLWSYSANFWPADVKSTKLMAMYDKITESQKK

Sialic acid-binding Ig-like lectin 9 (Homo sapiens), sequence (Q9Y336 whole entry): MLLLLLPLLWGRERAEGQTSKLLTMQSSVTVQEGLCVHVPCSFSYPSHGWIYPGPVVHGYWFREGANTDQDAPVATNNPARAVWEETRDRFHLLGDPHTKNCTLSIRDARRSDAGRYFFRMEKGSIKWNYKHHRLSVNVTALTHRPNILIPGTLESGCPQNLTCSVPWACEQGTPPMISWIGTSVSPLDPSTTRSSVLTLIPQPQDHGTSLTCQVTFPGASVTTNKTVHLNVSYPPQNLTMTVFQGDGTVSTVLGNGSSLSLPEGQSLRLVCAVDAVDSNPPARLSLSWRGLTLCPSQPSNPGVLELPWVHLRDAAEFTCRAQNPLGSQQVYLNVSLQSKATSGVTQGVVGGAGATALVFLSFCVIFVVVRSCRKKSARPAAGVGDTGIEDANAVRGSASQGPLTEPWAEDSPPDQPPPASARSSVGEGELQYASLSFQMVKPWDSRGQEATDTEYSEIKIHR
Protein translocase subunit SecA (Escherichia coli (strain K12)), sequence (P10408 whole entry): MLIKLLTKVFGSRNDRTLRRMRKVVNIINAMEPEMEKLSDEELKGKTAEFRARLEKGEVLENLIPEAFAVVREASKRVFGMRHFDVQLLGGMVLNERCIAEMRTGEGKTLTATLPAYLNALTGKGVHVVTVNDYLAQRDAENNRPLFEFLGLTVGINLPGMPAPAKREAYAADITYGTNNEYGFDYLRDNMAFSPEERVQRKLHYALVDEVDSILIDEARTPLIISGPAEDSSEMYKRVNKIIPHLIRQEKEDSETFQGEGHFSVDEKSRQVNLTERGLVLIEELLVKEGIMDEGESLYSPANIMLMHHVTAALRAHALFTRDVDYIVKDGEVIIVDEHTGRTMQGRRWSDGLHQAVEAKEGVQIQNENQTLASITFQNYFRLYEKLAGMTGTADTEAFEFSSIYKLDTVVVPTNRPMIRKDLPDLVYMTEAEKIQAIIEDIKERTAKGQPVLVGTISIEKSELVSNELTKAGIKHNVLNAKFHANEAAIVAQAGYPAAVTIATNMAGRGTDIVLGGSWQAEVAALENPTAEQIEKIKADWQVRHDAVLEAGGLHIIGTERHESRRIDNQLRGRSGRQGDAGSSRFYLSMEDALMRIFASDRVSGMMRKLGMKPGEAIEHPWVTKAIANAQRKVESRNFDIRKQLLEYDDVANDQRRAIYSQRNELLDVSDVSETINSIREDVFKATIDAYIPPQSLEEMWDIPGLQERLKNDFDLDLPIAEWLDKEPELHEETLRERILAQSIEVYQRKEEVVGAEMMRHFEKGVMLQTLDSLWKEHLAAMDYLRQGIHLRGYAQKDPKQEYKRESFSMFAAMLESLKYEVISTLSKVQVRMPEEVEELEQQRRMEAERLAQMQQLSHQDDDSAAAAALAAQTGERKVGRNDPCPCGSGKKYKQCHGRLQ

Row | SMILES | Percent Effect [1] [%] | Percent Effect [2] [%] | Percent Effect [3] [%] | Percent Effect [4] [%] | Percent Effect (Trypanosoma cruzi) [%] | Percent Effect [5] [%] | Percent Effect [6] [%] | Percent Effect (Homo sapiens) [%] | Percent Effect [7] [%] | Percent Effect [8] [%] | Percent Effect [9] [%]
1 | CN1CCc2c(C#N)c(NCc3ccco3)n3cnnc3c2C1 | -7.61 | 15.8 | 0.706 | 6.25 | 1.07 | 0 | 14.5 | -6.85 | 4.25 | 15.6 | -17.9
2 | CC(C)c1ccc(C(O)Cn2c(=O)c(C#N)cn(C3CC3)c2=O)cc1 (configuration not stated) | -0.117 | -2.63 | 7.18 | 0.134 | -6.39 | 4.21 | 0.334 | 1.74 | -1.47 | -2.44 | -2.6
3 | COC(=O)C(NC(=O)COC1CCCC1)c1cc(F)ccc1F (configuration not stated) | -6.55 | 7.79 | -4.98 | 20.1 | 5.06 | -7.83 | 2.7 | -0.885 | 4.85 | 21.9 | -9.9
4 | Cc1cc(C[C@@H]2COC[C@@H]2NC(=O)CN2CCCN(C)CC2)on1 | -3.19 | 16.4 | 2.04 | 6.47 | 6.27 | 4.54 | 13.3 | 4.37 | 8.6 | -55 | -6.96
5 | CCCC(C)C(=O)NCc1cn2cc(Br)ccc2n1 (configuration not stated) | -3.66 | -44.7 | 5.33 | 4.19 | -0.876 | -2.37 | 9.68 | 4.86 | 9.57 | 15.6 | -2.1
6 | O=C(NCCNc1cnccn1)N1CCCC1 | -4.38 | 6.33 | 8.17 | -3.74 | -2.56 | 1.94 | 5.15 | 8.14 | 1.04 | 5.06 | -18.6
7 | CNC(=O)C1CCN(C(=O)c2cccn2Cc2cccs2)CC1 | -4.47 | -2.6 | 1.37 | -5.3 | -5.99 | 2.85 | 6.25 | 40.1 | 6.8 | 9.76 | -7.72
8 | CC(O)CN(CC(=O)NC(=O)NC1CC1)c1ccccc1 (configuration not stated) | -7.41 | 15.6 | -2.19 | -7.69 | -2.64 | -3.16 | 3.64 | 6.08 | 5.71 | 2.35 | -17.8
9 | O=C1CCC2(CCCN(c3ncc(F)cn3)CC2)N1CC1CC1 (configuration not stated) | -4 | 7.79 | 3.94 | 5.12 | 1.08 | 5.81 | 12.7 | 14.5 | 6.35 | 16.7 | -4.57
10 | O=S(=O)(NC1=NCN(CCc2cccs2)CN1)c1ccccc1 | -3.47 | 9.33 | 1.7 | 2.24 | 6.29 | -11.1 | 18.3 | 19.6 | 5.29 | 12.8 | -7.27
11 | CN(Cc1nccn1CC(F)(F)F)C(=O)c1ccc(F)cc1F | -4.89 | 5.26 | 5.36 | 6.23 | -5.16 | -5.92 | 12.8 | -12.9 | 6.38 | 7.79 | 3.79
12 | Cc1cc(C)n(-c2cncc(NCCNC(=O)CC3CCCC3)n2)n1 | -5.92 | 5.41 | 16.2 | 27.9 | 0.489 | 1.24 | 8.67 | -10.2 | 1.07 | 8.64 | -4.7
13 | COc1ccc(CN2C[C@@H]3OCCN(CC4CCCO4)[C@@H]3C2)cc1 (some centres not stated) | -0.662 | 10.8 | 2.03 | -5.49 | 6.16 | -4.78 | 17.3 | 3.23 | 3.24 | 12.8 | 5.65
14 | O=C(CN1CCCCC1C1OCCO1)Nc1ccc(F)c(F)c1 (configuration not stated) | -3.75 | 5.41 | 1.85 | -4.88 | -1.95 | 0 | 6.68 | 17.6 | 1.98 | 6.1 | 2.05
15 | CCC(=O)NC1CCN(c2cccc(CC)c2)CC1 | -7.28 | 3.8 | 2.12 | -4.76 | 1.13 | -1.5 | 4.97 | 16.9 | 3.12 | -10.1 | -27.3
16 | C[C@@H]1CN(C(=O)c2cnc(C3CC3)nc2)CC[C@@]1(O)C1CCOCC1 | -3.43 | 10.8 | -4.34 | 21.6 | 4.44 | -8.57 | 6.55 | -5.6 | 4.76 | 9.76 | -5.75
17 | Cc1nnsc1C(=O)N1CCC2(CC1)c1nc[nH]c1CCN2CC(C)C | -4.82 | 5.33 | -0.152 | -8.33 | -1.46 | -2.08 | 12.4 | -1.57 | 1.64 | 6.17 | -5.05
18 | Cn1nc(CNC(=O)c2ccc(Cl)cc2)c2c1CCOC2 | -1.53 | 2.6 | 6.72 | 8.57 | 0.0986 | -3.23 | 1.22 | 5.87 | 4.23 | 6.41 | -3.86
19 | CCN(CC)C(=O)c1nnn(Cc2ccccc2)c1OC | -6.72 | -1.33 | 3.11 | 2.1 | -4.52 | -4.05 | 8.32 | -11.4 | 6.35 | 5.13 | -1.8
20 | Cc1nn(-c2ccccc2)c2c1C(c1ccc(C(=O)O)cc1)CC(=O)N2 (configuration not stated) | -4.78 | 10.7 | -3.15 | 13.8 | 6.33 | 2.6 | 7.85 | 11.5 | 3.83 | 6.17 | -14.9
21 | COc1ccc(OC)c(C(C)Nc2nc3c(C)nn(C)c3c(=O)n2C)c1 (configuration not stated) | -5.58 | -5.2 | 5.05 | 1.13 | -6.2 | -22.1 | 14.8 | 38.9 | -2.15 | -3.7 | -5.55
22 | CCC(C)NC(=O)c1ccccc1-n1cnnn1 (configuration not stated) | -6.55 | 5.33 | 0.166 | 2.83 | -0.292 | 5.21 | 12.2 | 3.8 | 9.29 | 16.1 | -6.11
